Only a selection was taken, and the strongest signals are over-represented in it overall.
Assays:
Test in all cases: glycan array binding signal (z-score within array); higher = stronger binding
Details in all cases: glycan notation: IUPAC condensed, linker removed
[1] = target: GlcNAc(b1-2)Man(a1-3)[GlcNAc(b1-2)Man(a1-6)]Man(b1-4)GlcNAc(b1-4)GlcNAc
Outline: (§1)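 Arrays were curated from the Consortium for Functional Glycomics database, 3228 in total, and kept only where the protein sequence was available. Binding is expressed as a within-array Z-score. This score was averaged across arrays of the same protein sequence at different concentrations or buffers and across linkers, and negative values can be read as non-binding.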

GlcNAc(b1-3)Gal(b1-4)Glc = target: GlcNAc(b1-3)Gal(b1-4)Glc
Outline: as §1

[2] = target: GlcNAc(b1-3)Gal(b1-4)GlcNAc(b1-3)Gal(b1-4)GlcNAc(b1-3)Gal(b1-4)GlcNAc(b1-2)[GlcNAc(b1-3)Gal(b1-4)GlcNAc(b1-3)Gal(b1-4)GlcNAc(b1-3)Gal(b1-4)GlcNAc(b1-6)]Man(a1-6)[GlcNAc(b1-3)Gal(b1-4)GlcNAc(b1-3)Gal(b1-4)GlcNAc(b1-3)Gal(b1-4)GlcNAc(b1-2)Man(a1-3)]Man(b1-4)GlcNAc(b1-4)[Fuc(a1-6)]GlcNAc
Outline: as §1

[3] = target: GlcNAc(b1-3)Gal(b1-4)GlcNAc(b1-6)[Gal(b1-3)]GalNAc
Outline: as §1

Kdn(a2-3)Gal(b1-3)GalNAc = target: Kdn(a2-3)Gal(b1-3)GalNAc
Outline: as §1

Man(a1-3)[Man(a1-6)]Man = target: Man(a1-3)[Man(a1-6)]Man
Outline: as §1

[4] = target: Man(a1-3)[Man(a1-6)]Man(a1-6)[Man(a1-3)]Man
Outline: as §1

[5] = target: Neu5Ac(a2-3)Gal(b1-3)GalNAc(b1-3)Gal(b1-4)GlcNAc
Outline: as §1

[6] = target: Neu5Ac(a2-3)Gal(b1-3)GlcNAc(b1-2)Man(a1-3)[Neu5Ac(a2-3)Gal(b1-3)GlcNAc(b1-2)Man(a1-6)]Man(b1-4)GlcNAc(b1-4)GlcNAc
Outline: as §1

[7] = target: Neu5Ac(a2-3)Gal(b1-3)[Fuc(a1-4)]GlcNAc
Outline: as §1

[8] = target: Neu5Ac(a2-3)Gal(b1-3)[Neu5Ac(a2-6)]GlcNAc(b1-3)[Fuc(a1-3)[Gal(b1-4)]GlcNAc(b1-6)]Gal(b1-4)Glc
Outline: as §1

Neu5Ac(a2-3)Gal(b1-4)Glc = target: Neu5Ac(a2-3)Gal(b1-4)Glc
Outline: as §1

[9] = target: Neu5Ac(a2-3)Gal(b1-4)GlcNAc(b1-2)Man
Outline: as §1

[10] = target: Neu5Ac(a2-3)Gal(b1-4)GlcNAc(b1-3)Gal(b1-4)GlcNAc(b1-2)Man(a1-3)[Neu5Ac(a2-3)Gal(b1-4)GlcNAc(b1-3)Gal(b1-4)GlcNAc(b1-2)Man(a1-6)]Man(b1-4)GlcNAc(b1-4)GlcNAc
Outline: as §1

[11] = target: Neu5Ac(a2-3)Gal(b1-4)GlcNAc(b1-3)Gal(b1-4)GlcNAc(b1-3)Gal(b1-4)GlcNAc
Outline: as §1

[12] = target: Neu5Ac(a2-3)Gal(b1-4)GlcNAc(b1-3)Gal(b1-4)GlcNAc(b1-3)Gal(b1-4)GlcNAc(b1-2)Man(a1-3)[Neu5Ac(a2-3)Gal(b1-4)GlcNAc(b1-3)Gal(b1-4)GlcNAc(b1-3)Gal(b1-4)GlcNAc(b1-2)Man(a1-6)]GalNAc
Outline: as §1

[13] = target: Neu5Ac(a2-3)Gal(b1-4)GlcNAc(b1-6)[Neu5Ac(a2-3)Gal(b1-3)]GalNAc
Outline: as §1

[14] = target: Neu5Ac(a2-3)Gal(b1-4)[Fuc(a1-3)]GlcNAc
Outline: as §1

[15] = target: Neu5Ac(a2-3)Gal6S(b1-4)[Fuc(a1-3)]GlcNAc
Outline: as §1

Neu5Ac(a2-6)Gal = target: Neu5Ac(a2-6)Gal
Outline: as §1

[16] = target: Neu5Ac(a2-6)Gal(b1-4)GlcNAc(b1-2)Man(a1-6)[Gal(b1-4)GlcNAc(b1-2)Man(a1-3)]Man(b1-4)GlcNAc(b1-4)GlcNAc
Outline: as §1

[17] = target: Neu5Ac(a2-6)Gal(b1-4)GlcNAc(b1-2)[Neu5Ac(a2-6)Gal(b1-4)GlcNAc(b1-4)]Man(a1-3)[GlcNAc(b1-4)][Neu5Ac(a2-6)Gal(b1-4)GlcNAc(b1-2)[Neu5Ac(a2-6)Gal(b1-4)GlcNAc(b1-6)]Man(a1-6)]Man(b1-4)GlcNAc(b1-4)GlcNAc
Outline: as §1

[18] = target: Neu5Ac(a2-6)Gal(b1-4)GlcNAc(b1-3)Gal(b1-4)GlcNAc(b1-2)Man(a1-3)[Neu5Ac(a2-6)Gal(b1-4)GlcNAc(b1-3)Gal(b1-4)GlcNAc(b1-2)Man(a1-6)]GalNAc
Outline: as §1

[19] = target: Neu5Ac(a2-6)Gal(b1-4)GlcNAc(b1-3)Gal(b1-4)GlcNAc(b1-3)Gal(b1-4)GlcNAc
Outline: as §1

[20] = target: Neu5Ac(a2-6)Gal(b1-4)GlcNAc(b1-3)Gal(b1-4)GlcNAc(b1-3)Gal(b1-4)GlcNAc(b1-2)Man(a1-3)[Neu5Ac(a2-6)Gal(b1-4)GlcNAc(b1-3)Gal(b1-4)GlcNAc(b1-3)Gal(b1-4)GlcNAc(b1-2)Man(a1-6)]GalNAc
Outline: as §1

[21] = target: Neu5Ac(a2-6)Gal(b1-4)GlcNAc(b1-3)Gal(b1-4)GlcNAc(b1-3)[Neu5Ac(a2-6)Gal(b1-4)GlcNAc(b1-3)Gal(b1-4)GlcNAc(b1-6)]GalNAc
Outline: as §1

[22] = target: Neu5Ac(a2-6)Gal(b1-4)GlcNAc(b1-3)Gal(b1-4)[Fuc(a1-3)]GlcNAc(b1-3)Gal(b1-4)[Fuc(a1-3)]GlcNAc
Outline: as §1

[23] = target: Neu5Ac(a2-8)Neu5Ac(a2-8)Neu5Ac(a2-3)[Gal(b1-3)GalNAc(b1-4)]Gal(b1-4)Glc
Outline: as §1

Neu5Ac(b1-6)GalNAc = target: Neu5Ac(b1-6)GalNAc
Outline: as §1

[24] = target: Neu5Gc(a2-8)Neu5Gc(a2-3)Gal(b1-4)GlcNAc(b1-3)Gal(b1-4)GlcNAc
Outline: as §1

B1: LTL (Lotus tetragonolobus), P19664 (protein)
chain: VSFNYTEFKDDGSLILQGDAKIWTDGRLAMPTDPLVNNPKTTRSAGRALYATPVPIWDSATGNVASFVTSFNFLFVIRELKYTPTDGLVFFLAPVGTEIPSGSTGGFLGIFDGSNGFNQFVAVEFDSYHNIWDPKSLRSSHVGIDVNSIMSLKAVNWNRVSGSLEKATIIYDSQTNILSVVMTSQNGQITTIYGTIDLKTVLPEKVSVGFSATTGNPEREKHDIYSWSFTSTLKEPEEQA
glycan array binding signal (z-score) [1]: -0.3
glycan array binding signal (z-score) (GlcNAc(b1-3)Gal(b1-4)Glc): -0.196
glycan array binding signal (z-score) [2]: 0.185
glycan array binding signal (z-score) [3]: -0.142
glycan array binding signal (z-score) (Kdn(a2-3)Gal(b1-3)GalNAc): 0.043
glycan array binding signal (z-score) (Man(a1-3)[Man(a1-6)]Man): -0.207
glycan array binding signal (z-score) [4]: 0.02
glycan array binding signal (z-score) [5]: -0.26
glycan array binding signal (z-score) [6]: -0.099
glycan array binding signal (z-score) [7]: 0.005
glycan array binding signal (z-score) [8]: -0.123
glycan array binding signal (z-score) (Neu5Ac(a2-3)Gal(b1-4)Glc): -0.023
glycan array binding signal (z-score) [9]: 0.022
glycan array binding signal (z-score) [10]: 2.77
glycan array binding signal (z-score) [11]: -0.035
glycan array binding signal (z-score) [12]: 5.64
glycan array binding signal (z-score) [13]: -0.237
glycan array binding signal (z-score) [14]: -0.31
glycan array binding signal (z-score) [15]: 2.84
glycan array binding signal (z-score) (Neu5Ac(a2-6)Gal): -0.162
glycan array binding signal (z-score) [16]: -0.242
glycan array binding signal (z-score) [17]: -0.15
glycan array binding signal (z-score) [18]: 1.11
glycan array binding signal (z-score) [19]: -0.226
glycan array binding signal (z-score) [20]: 2.02
glycan array binding signal (z-score) [21]: 3.76
glycan array binding signal (z-score) [22]: -0.039
glycan array binding signal (z-score) [23]: 0.131
glycan array binding signal (z-score) (Neu5Ac(b1-6)GalNAc): -0.326
glycan array binding signal (z-score) [24]: -0.15

Reference: the supplement of paper PMC8728848
